Records with an inconclusive call do not appear. A number with no mark means an inactive call. The source made the active and inactive calls. The call rests on the fitted dose curve; in most records, active means well fitted curve in the direction sought with a large enough effect; inconclusive means small, poorly fitted or top-dose-only effect, or another doubt; inactive means no such curve, though single readings can be large; an effect the other way counts as inactive or inconclusive.

Assay [1] concerns CRL-7250. Put plainly: Cytotoxic Profiling of Annotated Libraries Using Quantitative High-Throughput Screening (AID 1296008). Further: nearly all actives have a fitted effect of over 60% in size. As to conditions: Five cell lines viability, CellTiter-Glo ATP luminescence, 48-72 h; max response: stronger effect = lower value. The method in brief:
(§1)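 Compounds were pin-transferred onto cells and incubated 48 or 72 hr at 37 degree Celsius, 95% humidity. CellTiter-Glo was added, plates sat 10 min at room temperature, then ATP-coupled luminescence was imaged as the viability read-out.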

In another assay the test system is HEK293. The assay is described as above. The conditions noted are these: Five cell lines viability, CellTiter-Glo ATP luminescence, 48-72 h; max response: stronger effect = lower value. The essentials: as §1
(In general: ATP-based viability assays read luminescence as a measure of living cells.)

The test system of assay [2] is HaCat. Described as above. The conditions noted are these: Five cell lines viability, CellTiter-Glo ATP luminescence, 48-72 h; max response: stronger effect = lower value. The method in brief:
as §1

For the next assay, the system named is KB-3-1. The description is as above. As to conditions: Five cell lines viability, CellTiter-Glo ATP luminescence, 48-72 h; max response: stronger effect = lower value. The method in brief: as §1
For assay [3], the system named is NIH3T3. The assay is described as above. As to conditions: Five cell lines viability, CellTiter-Glo ATP luminescence, 48-72 h; max response: stronger effect = lower value. The method in brief: as §1
Another assay concerns MCC-13. Put plainly: qHTS assay to identify novel small-molecules to repurpose for Merkel cell carcinoma treatment (AID 1296009). Further: nearly all actives have a fitted effect of over 60% in size. As to conditions: MCC and control cell lines, CellTiter-Glo viability, 72 h; series mostly up to 46 µM. The method in brief:
(§2)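 Luminescence from CellTiter-Glo, read 10 min after addition at room temperature, reported viability following a 72 hr, 37 degree celsius treatment with NPC or MIPE compounds in titration; values normalized to plate controls.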

Another assay relates to MCC-26. The description is as above. The conditions noted are these: MCC and control cell lines, CellTiter-Glo viability, 72 h; series mostly up to 46 µM. The essentials: as §2
The test system of the next assay is MKL-1. The description is as above. The conditions noted are these: MCC and control cell lines, CellTiter-Glo viability, 72 h; series mostly up to 46 µM. The essentials:
as §2

A further assay has as its system MKL-2. The assay is described as above. The conditions noted are these: MCC and control cell lines, CellTiter-Glo viability, 72 h; series mostly up to 46 µM. The essentials:
as §2

In a further assay the test system is UISO. The description is as above. As to conditions: MCC and control cell lines, CellTiter-Glo viability, 72 h; series mostly up to 46 µM. The essentials:
as §2

For another assay, the system named is WaGa. The description is as above. The conditions noted are these: MCC and control cell lines, CellTiter-Glo viability, 72 h; series mostly up to 46 µM. The essentials: as §2
A further assay concerns C33A. Briefly: Primary qHTS to identify gynecologic anti-cancer compounds using libraries of approved drugs and bioactive compounds (AID 1345084). Further: nearly all actives have a fitted effect of over 55% in size. As to conditions: Gynecologic cancer cell panel viability, ATPlite luminescence, 48 h; series mostly up to 57.5 µM. The method in brief:
(§3)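 Cells, 1,000 per well, plated 16 h, then exposed 48 h at 37 C to compounds. Viability by ATPlite luminescence after 15 min at room temperature.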
A general note: qHTS replaces the single test concentration by a dilution series.

A further assay deals with CASKI. Described as above. As to conditions: Gynecologic cancer cell panel viability, ATPlite luminescence, 48 h; series mostly up to 57.5 µM. The method in brief: as §3
The subject of another assay is Es-2. The assay is described as above. As to conditions: Gynecologic cancer cell panel viability, ATPlite luminescence, 48 h; series mostly up to 57.5 µM. The method in brief:
as §3

Another assay deals with HeLa. The description is as above. The conditions noted are these: Gynecologic cancer cell panel viability, ATPlite luminescence, 48 h; series mostly up to 57.5 µM. The method in brief:
as §3

A further assay concerns HEK293T. Briefly: qHTS assay to identify novel small-molecules to repurpose for Merkel cell carcinoma treatment (AID 1296009). Further: nearly all actives have a fitted effect of over 60% in size. As to conditions: MCC and control cell lines, CellTiter-Glo viability, 72 h; at 44.8 µM (top of the series). The essentials: as §2
The test system of the next assay is CAOV3. Briefly: Primary qHTS to identify gynecologic anti-cancer compounds using libraries of approved drugs and bioactive compounds (AID 1345084). Further: nearly all actives have a fitted effect of over 55% in size. The conditions noted are these: Gynecologic cancer cell panel viability, ATPlite luminescence, 48 h; series mostly up to 57.5 µM. The essentials:
as §3

For assay [4], the system named is HACAT. Put plainly: qHTS assay to identify novel small-molecules to repurpose for Merkel cell carcinoma treatment (AID 1296009). Further: nearly all actives have a fitted effect of over 60% in size. The conditions noted are these: MCC and control cell lines, CellTiter-Glo viability, 72 h; at 44.8 µM (top of the series) unless noted. The method in brief:
as §2

For assay [5], the system named is NIH3T3. The assay is described as above. As to conditions: MCC and control cell lines, CellTiter-Glo viability, 72 h; at 44.8 µM (top of the series) unless noted. The essentials:
as §2

Assay [6] deals with CRL-7250. The assay is described as above. The conditions noted are these: MCC and control cell lines, CellTiter-Glo viability, 72 h; at 44.8 µM (top of the series) unless noted. The essentials: as §2
On the % scale 0 is the no-effect control and ±100 the full control effect; potency means the concentration at half of the fitted maximal effect.

As to `CCC(=O)OC1(c2ccccc2)CCN(C)CC1`, the max response in the assay on CRL-7250 [1] is -2.3%; in the assay with HEK293 it was -12.2%; with HaCat [2], -5.78%; in the assay on KB-3-1 it was 2.4%; with NIH3T3 [3] it was -0.056%. In addition, the Potency entry in the assay on MCC-13, in the assay with MCC-26, in the assay on MKL-1, with MKL-2, with UISO and in the assay on WaGa was “inactive” in each case. Also, the Potency result with C33A, with CASKI, in the assay on Es-2 and with HeLa was “inactive” each time.

On to `CCOC(=O)NC(C)(C)Cc1ccc(Cl)cc1`, for which the max response with CRL-7250 [1] is -4.28%; in the assay on HaCat [2], 1.84%; in the assay with KB-3-1, 2.37%; in the assay on NIH3T3 [3], -3.93%. The molecule was classed as inactive with HEK293 and with HEK293T. Moreover, the Potency entry in the assay on MCC-13, with MCC-26, in the assay on MKL-1, in the assay with MKL-2, in the assay on UISO and with WaGa was “inactive” in each case. In addition, the Potency result in the assay with C33A, in the assay with CAOV3, in the assay on CASKI, in the assay on Es-2 and in the assay with HeLa was “inactive” each time.

For `CCOC(=O)c1ncn2c1CN(C)C(=O)c1c(I)cccc1-2`, the max response with CRL-7250 [1] is -19.8%; in the assay on HEK293 it was -11.8%; in the assay with HaCat [2], -1.53%; with KB-3-1, 1.54%; in the assay with NIH3T3 [3], -15.1%. In addition, the Potency result in the assay on MCC-13, with MCC-26, in the assay with MKL-1, in the assay with MKL-2, with UISO and with WaGa was “inactive” each time. Further, the Potency entry with C33A, in the assay with CASKI, in the assay with Es-2 and in the assay with HeLa was “inactive” in each case.

`CCOC(=O)C(c1c(O)c2ccccc2oc1=O)c1c(O)c2ccccc2oc1=O`: the max response in the assay on CRL-7250 [1] is -6.62%. Besides, the molecule was classed as inactive in the assay on HEK293, in the assay on HaCat [2], in the assay with NIH3T3 [3], with HACAT [4], in the assay with HEK293T and in the assay on NIH3T3 [5]. Moreover, the Potency result with MCC-13, with MCC-26, in the assay with MKL-1, in the assay with MKL-2, with UISO and in the assay on WaGa was “inactive” in each case. Besides, the Potency entry in the assay with C33A, in the assay with CASKI, with Es-2 and in the assay on HeLa was “inactive” throughout.

In the case of `CCC(OC(C)=O)C(CC(C)NC)(c1ccccc1)c1ccccc1` (centres undefined), the Potency with CRL-7250 [1] was 43.7 µM (active); with HEK293 it was 31 µM (active); with HaCat [2] it was 27.6 µM (active); with UISO it was 49.1 µM (active); in the assay on CAOV3, 39.8 µM (active); with HeLa, 31.6 µM (active). The max response with KB-3-1 was -22.1%.

As for `O=C(CBr)Nc1ccc(Cl)cc1C(=O)c1ccccc1F`, the outcome in the assay with CRL-7250 [1], with NIH3T3 [3], in the assay with CRL-7250 [6] and with NIH3T3 [5] was inactive. Further, the figures for the max response in the assay with HEK293 and with HaCat [2] were -0.335% and 3.69%, respectively. Further, the Potency entry in the assay with MCC-13, in the assay with MCC-26, in the assay with MKL-1, in the assay on MKL-2, in the assay with UISO and in the assay with WaGa was “inactive” in each case. The Potency entry with C33A, in the assay with CAOV3, with CASKI, with Es-2 and in the assay on HeLa was “inactive” in each case.

In the case of `CC(Cc1ccc2c(c1)OCO2)NO` (centres undefined), the max response in the assay with CRL-7250 [1] was -0.759%; in the assay on HEK293 it was -1.22%; in the assay with HaCat [2] it was -1.01%; in the assay on KB-3-1 it was -9.46%; in the assay on NIH3T3 [3], 3.02%. The Potency result in the assay on MCC-13, with MCC-26, in the assay with MKL-1, in the assay with MKL-2, in the assay with UISO and with WaGa was “inactive” in each case. The Potency result with C33A, with CAOV3, in the assay with CASKI, with Es-2 and in the assay with HeLa was “inactive” in each case.
